Source: the supplement of paper PMC10849652
Of roughly 7,900 targets only a part is listed; those with a hit were picked by preference. About 0.6% of all pairs of compound and target were hits. Unmarked numbers belong to inactive results.

What was measured:
Test in all cases: log2 fold change, soluble protein after heating vs DMSO (PISA); higher = thermal stabilisation; K562 cells, 10 uM, 30 min; active = over 0.2 and 3.5 SD of the protein, either way, in both replicates (recomputed)
[1] = compound: CC1=C(C=C(C=C1)NC(=O)C2=CC(=CC=C2)C(C)(C)C#N)NC3=CC4=C(C=C3)N=CN(C4=O)C
Outline: (§1)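 Values are thermal stability changes relative to control samples and are taken from duplicates. They are stated as log2 fold changes. Before quantification by TMTpro 16plex LC-MS/MS with equalised channel sums, K562 cells at 2×10^6 cells/mL were treated with 10 μM compound for 30 min, heated in aliquots for 3 min across 48°C-58°C, pooled, extracted in PBS with 0.5% NP-40 at 4°C, and centrifuged at 21,000xg for 90 min to give the soluble supernatant.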

[2] = compound: CC1=C(C=C(C=C1)NC(=O)C2=CC(=CC=C2)N(C)C)NC(=O)C3=CC=C(C=C3)O
Outline: as §1

[3] = compound: CC1=CC=C(C=C1)SC2=C3C=C(SC3=CN=C2)C(=O)N
Outline: as §1

[4] = compound: CC1=NC(=CC=C1)C2=C(N=C(N2)C(C)(C)C)C3=CC4=NC=CN=C4C=C3
Outline: as §1

[5] = compound: CCCS(=O)(=O)Nc1ccc(F)c(C(=O)c2c[nH]c3ncc(-c4ccc(Cl)cc4)cc23)c1F [vemurafenib]
Outline: as §1

[6] = compound: CCCS(=O)(=O)Nc1ccc(F)c(C(=O)c2c[nH]c3ncc(Cl)cc23)c1F
Outline: as §1

[7] = compound: CCCc1cc(C)[nH]c(=O)c1CNC(=O)c1cc(-c2ccnc(N3CCN(C)CC3)c2)cc2c1cnn2C(C)C
Outline: as §1

[8] = compound: CCN(CCCOc1ccc2c(Nc3cc(CC(=O)Nc4cccc(F)c4)[nH]n3)ncnc2c1)CCOP(=O)(O)O [barasertib]
Outline: as §1

[9] = compound: CC[C@@H]1C(=O)N(C)c2cnc(Nc3ccc(C(=O)NC4CCN(C)CC4)cc3OC)nc2N1C1CCCC1
Outline: as §1

[10] = compound: CC[C@@H]1C(=O)N(C)c2cnc(Nc3ccc(C(=O)N[C@H]4CC[C@H](N5CCN(CC6CC6)CC5)CC4)cc3OC)nc2N1C(C)C [volasertib]
Outline: as §1

[11] = compound: CCn1cc(-c2ccnc3[nH]c(-c4cccc(CN(C)C)c4)cc23)c(-c2ccc(NC(=O)N(C)C)cc2)n1
Outline: as §1

[12] = compound: CN(C)CC(=O)Nc1ccc2[nH]c(=O)c3ccccc3c2c1
Outline: as §1

[13] = compound: CN(CCOC1=CC=C(C=C1)C[C@H]2C(=O)NC(=O)S2)C3=CC=CC=N3 (racemic) [rosiglitazone]
Outline: as §1

[14] = compound: CN1C2=C(C3=C1C(=O)N(N=C3)CC4=CC(=CC=C4)N)SC(=C2)S(=O)C
Outline: as §1

[15] = compound: CN1CCC(CNc2ccc3ncc(-c4cccc(OC(F)(F)F)c4)n3n2)CC1
Outline: as §1

[16] = compound: CCCCN(Cc1ccc(C(=O)NO)cc1)C(=O)Nc1ccccc1 [Nexturastat A]
Outline: as §1

[17] = compound: CCN(CC)Cc1ccc2cc(COC(=O)Nc3ccc(C(=O)NO)cc3)ccc2c1 [givinostat]
Outline: as §1

[18] = compound: CC[C@H](C)N1C=C(C2=C(C=C(C=C21)C3=CN=C(C=C3)N4CCNCC4)C(=O)NCC5=C(C=C(NC5=O)C)C)C
Outline: as §1

[19] = compound: CC[C@H](C)[C@@H](C(=O)N[C@@H]([C@@H](C)O)C(=O)N[C@@H](CC(C)C)C(=O)[C@]1(CO1)C)NC(=O)[C@H]([C@@H](C)CC)N(C)C(=O)C [epoxomicin]
Outline: as §1

[20] = compound: CCn1c(C(=O)N(C2CC2)C2CC2)cc2c3c(ncn3C)c(Nc3cc(C)n(C)n3)nc21
Outline: as §1

Chain of UniProt Q9P2N5 (Q9P2N5 whole entry, looked up): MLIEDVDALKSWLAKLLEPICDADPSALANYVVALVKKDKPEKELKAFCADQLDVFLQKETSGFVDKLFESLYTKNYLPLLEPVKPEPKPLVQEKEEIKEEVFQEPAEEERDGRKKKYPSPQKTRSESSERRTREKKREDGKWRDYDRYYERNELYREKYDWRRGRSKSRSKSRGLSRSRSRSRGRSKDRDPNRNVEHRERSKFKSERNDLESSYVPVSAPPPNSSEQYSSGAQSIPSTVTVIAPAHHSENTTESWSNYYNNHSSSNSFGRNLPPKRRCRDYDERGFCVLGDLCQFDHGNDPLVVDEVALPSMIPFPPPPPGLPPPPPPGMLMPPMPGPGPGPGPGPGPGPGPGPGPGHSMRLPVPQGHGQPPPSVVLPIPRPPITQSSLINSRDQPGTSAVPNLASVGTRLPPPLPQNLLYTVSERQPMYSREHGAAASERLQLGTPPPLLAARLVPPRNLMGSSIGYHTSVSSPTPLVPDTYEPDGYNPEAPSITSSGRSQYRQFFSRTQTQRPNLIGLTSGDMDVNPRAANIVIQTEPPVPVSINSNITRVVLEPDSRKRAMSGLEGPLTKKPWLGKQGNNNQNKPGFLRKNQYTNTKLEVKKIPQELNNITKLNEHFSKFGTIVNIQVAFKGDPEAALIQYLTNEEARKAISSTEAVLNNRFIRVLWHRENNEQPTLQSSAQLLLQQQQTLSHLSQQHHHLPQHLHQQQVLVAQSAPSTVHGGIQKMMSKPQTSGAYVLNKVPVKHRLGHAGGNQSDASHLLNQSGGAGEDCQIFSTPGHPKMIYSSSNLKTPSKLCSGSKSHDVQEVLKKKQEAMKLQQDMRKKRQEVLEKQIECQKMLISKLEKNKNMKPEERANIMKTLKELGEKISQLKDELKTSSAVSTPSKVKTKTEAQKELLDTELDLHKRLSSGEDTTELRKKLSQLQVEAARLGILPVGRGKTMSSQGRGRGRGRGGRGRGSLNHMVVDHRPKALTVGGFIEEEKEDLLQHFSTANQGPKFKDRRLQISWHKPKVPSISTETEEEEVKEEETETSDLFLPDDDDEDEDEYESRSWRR
Chain of UniProt Q6NUM9 (Q6NUM9 whole entry, looked up): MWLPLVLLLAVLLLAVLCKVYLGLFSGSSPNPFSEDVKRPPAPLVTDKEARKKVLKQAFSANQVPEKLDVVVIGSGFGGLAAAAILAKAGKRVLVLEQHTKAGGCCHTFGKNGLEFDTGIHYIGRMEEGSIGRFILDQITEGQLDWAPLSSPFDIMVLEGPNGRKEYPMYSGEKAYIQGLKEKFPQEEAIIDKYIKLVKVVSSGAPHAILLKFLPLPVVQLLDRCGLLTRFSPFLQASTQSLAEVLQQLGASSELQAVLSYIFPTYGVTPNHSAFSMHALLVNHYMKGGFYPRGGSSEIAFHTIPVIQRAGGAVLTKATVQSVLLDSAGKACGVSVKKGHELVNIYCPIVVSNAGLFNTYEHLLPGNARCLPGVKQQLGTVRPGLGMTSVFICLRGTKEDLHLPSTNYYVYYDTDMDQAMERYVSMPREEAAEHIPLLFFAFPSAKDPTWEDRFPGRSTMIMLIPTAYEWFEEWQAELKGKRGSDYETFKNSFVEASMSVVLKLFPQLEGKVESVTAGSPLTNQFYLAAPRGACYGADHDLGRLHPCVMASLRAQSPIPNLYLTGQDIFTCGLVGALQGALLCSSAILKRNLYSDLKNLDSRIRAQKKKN
Chain of UniProt Q7L099 (Q7L099 whole entry, looked up): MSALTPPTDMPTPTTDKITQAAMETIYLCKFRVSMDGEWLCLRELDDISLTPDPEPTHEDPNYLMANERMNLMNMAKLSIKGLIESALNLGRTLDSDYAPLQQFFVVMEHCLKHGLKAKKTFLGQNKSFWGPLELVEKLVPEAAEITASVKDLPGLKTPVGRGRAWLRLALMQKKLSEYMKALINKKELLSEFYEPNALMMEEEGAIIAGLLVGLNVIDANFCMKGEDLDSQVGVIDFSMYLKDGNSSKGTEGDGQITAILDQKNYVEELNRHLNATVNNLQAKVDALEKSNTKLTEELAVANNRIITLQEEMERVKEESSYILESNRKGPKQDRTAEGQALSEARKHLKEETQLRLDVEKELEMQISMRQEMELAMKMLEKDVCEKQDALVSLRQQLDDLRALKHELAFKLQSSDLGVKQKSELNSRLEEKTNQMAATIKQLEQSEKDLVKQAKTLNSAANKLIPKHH
Chain of UniProt Q8NBN7 (Q8NBN7 whole entry, looked up): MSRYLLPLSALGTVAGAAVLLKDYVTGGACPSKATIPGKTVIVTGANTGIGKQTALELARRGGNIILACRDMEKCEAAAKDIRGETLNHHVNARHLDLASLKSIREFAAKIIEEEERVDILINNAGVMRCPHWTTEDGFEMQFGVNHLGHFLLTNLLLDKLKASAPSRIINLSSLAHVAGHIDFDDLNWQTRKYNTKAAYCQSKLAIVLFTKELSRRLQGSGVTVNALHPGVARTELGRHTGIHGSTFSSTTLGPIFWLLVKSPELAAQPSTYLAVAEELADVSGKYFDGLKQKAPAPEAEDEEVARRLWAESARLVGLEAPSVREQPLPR
Chain of UniProt Q5RL73 (Q5RL73 whole entry, looked up): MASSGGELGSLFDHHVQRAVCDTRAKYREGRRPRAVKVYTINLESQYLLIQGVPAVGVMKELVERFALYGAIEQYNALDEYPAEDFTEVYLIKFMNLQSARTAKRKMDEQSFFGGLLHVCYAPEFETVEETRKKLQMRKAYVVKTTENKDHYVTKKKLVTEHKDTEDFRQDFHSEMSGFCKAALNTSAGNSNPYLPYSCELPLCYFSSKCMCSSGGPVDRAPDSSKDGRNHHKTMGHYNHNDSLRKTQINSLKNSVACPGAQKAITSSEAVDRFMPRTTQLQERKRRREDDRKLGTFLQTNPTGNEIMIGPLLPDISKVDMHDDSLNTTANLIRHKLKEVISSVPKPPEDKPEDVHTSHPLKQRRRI
Chain of UniProt Q96DM3 (Q96DM3 whole entry, looked up): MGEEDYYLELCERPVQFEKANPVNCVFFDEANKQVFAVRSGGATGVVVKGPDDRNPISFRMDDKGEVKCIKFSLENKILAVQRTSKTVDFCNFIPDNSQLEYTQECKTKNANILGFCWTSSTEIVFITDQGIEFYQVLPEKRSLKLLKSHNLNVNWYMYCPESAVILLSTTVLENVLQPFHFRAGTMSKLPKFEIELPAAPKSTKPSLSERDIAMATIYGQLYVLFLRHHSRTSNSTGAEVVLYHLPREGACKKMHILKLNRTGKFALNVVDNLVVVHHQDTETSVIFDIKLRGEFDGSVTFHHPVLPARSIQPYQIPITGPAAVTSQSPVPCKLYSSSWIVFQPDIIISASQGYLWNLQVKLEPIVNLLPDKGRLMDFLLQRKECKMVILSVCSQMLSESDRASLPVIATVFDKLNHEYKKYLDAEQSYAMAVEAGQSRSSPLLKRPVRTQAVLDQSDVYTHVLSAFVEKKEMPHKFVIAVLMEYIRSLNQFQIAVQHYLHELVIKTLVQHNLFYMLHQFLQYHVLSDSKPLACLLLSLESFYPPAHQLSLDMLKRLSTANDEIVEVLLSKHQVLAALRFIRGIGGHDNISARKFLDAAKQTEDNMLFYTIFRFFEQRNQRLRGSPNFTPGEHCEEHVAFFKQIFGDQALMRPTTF
Chain of UniProt O43819 (O43819 whole entry, looked up): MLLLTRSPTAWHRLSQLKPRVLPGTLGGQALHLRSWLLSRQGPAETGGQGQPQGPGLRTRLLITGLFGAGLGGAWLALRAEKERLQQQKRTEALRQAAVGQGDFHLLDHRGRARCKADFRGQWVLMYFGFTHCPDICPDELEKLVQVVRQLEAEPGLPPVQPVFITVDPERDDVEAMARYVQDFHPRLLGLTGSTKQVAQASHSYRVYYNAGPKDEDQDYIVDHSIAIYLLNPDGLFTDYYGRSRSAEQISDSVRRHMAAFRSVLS
Chain of UniProt Q6NT16 (Q6NT16 whole entry, looked up): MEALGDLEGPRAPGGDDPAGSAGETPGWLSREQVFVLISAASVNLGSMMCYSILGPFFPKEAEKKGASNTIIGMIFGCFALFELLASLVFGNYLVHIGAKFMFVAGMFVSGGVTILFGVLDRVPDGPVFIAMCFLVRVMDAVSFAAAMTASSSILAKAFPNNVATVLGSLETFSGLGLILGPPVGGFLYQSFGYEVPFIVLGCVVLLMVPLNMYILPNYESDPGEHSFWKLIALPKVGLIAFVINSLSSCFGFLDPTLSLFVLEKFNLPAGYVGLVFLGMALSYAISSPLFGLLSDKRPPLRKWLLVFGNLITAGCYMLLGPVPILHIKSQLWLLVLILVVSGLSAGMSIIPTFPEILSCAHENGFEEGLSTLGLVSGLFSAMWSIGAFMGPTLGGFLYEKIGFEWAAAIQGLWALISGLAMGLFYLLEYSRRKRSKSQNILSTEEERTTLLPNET
Chain of UniProt P40938 (P40938 whole entry, looked up): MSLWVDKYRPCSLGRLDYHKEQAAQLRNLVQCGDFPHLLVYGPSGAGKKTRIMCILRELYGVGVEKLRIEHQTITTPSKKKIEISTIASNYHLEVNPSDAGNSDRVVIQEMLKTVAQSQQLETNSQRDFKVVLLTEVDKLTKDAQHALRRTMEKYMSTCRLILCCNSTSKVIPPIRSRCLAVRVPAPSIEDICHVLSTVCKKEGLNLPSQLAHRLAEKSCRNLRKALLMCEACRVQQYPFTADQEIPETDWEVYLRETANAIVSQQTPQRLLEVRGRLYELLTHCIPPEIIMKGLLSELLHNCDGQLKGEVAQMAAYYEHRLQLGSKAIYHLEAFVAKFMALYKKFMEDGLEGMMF
Chain of UniProt Q96EU6 (Q96EU6 whole entry, looked up): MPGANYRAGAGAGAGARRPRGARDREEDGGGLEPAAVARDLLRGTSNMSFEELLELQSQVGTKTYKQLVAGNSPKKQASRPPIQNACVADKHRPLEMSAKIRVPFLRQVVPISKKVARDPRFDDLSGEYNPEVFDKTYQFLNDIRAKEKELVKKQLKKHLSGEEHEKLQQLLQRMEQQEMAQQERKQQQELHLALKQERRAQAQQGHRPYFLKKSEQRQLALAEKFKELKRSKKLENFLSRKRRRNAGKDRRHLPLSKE

| Target | log2 fold change [1] | log2 fold change [2] | log2 fold change [3] | log2 fold change [4] | log2 fold change [5] | log2 fold change [6] | log2 fold change [7] | log2 fold change [8] | log2 fold change [9] | log2 fold change [10] | log2 fold change [11] | log2 fold change [12] | log2 fold change [13] | log2 fold change [14] | log2 fold change [15] | log2 fold change [16] | log2 fold change [17] | log2 fold change [18] | log2 fold change [19] | log2 fold change [20] |
| --- | --- | --- | --- | --- | --- | --- | --- | --- | --- | --- | --- | --- | --- | --- | --- | --- | --- | --- | --- | --- |
| RAD50, A0A494C0Y7 | -0.005 | -0.03 | -0.063 | -0.041 | 0.045 | 0 | -0.244 | -0.171 | 0.077 | -0.109 | 0.033 | 0.055 | -0.001 | 0.097 | 0.04 | – | – | – | – | – |
| RETSAT (UniProt Q6NUM9) | 0.014 | 0.025 | 0.088 | -0.037 | -0.03 | -0.077 | -0.091 | 0.009 | -0.073 | -0.073 | -0.012 | 0.036 | 0.042 | -0.011 | 0.053 | -0.003 | 0.31 | 0.024 | -0.003 | -0.083 |
| RPS25 (UniProt P62851) | 0.009 | 0 | -0.03 | 0 | -0.08 | -0.102 | 0.06 | -0.075 | 0.063 | 0.338 | 0.134 | -0.03 | -0.062 | 0.122 | 0.146 | 0.11 | 0.042 | 0.012 | -0.172 | 0.034 |
| SCAMP2 (UniProt H3BUB6) | -0.349 | 0.043 | -0.166 | -0.1 | -0.266 | -0.335 | -0.232 | 0.034 | -0.015 | -0.006 | – | -0.201 | -0.034 | 0.064 | – | 0.12 | -0.024 | -0.092 | -0.157 | -0.058 |
| SCO2 (UniProt O43819) | -0.487 (active) | -0.079 | 0.029 | -0.003 | 0.05 | 0.029 | 0.059 | 0.153 | -0.109 | -0.346 | -0.051 | 0.039 | 0.034 | -0.014 | -0.187 | 0.269 | 0.03 | – | -0.055 | 0.042 |
| RMC1 (UniProt Q96DM3) | 0.037 | 0.001 | -0.051 | 0.024 | 0.061 | 0.031 | 0.021 | 0.039 | -0.192 | -0.416 (active) | 0.042 | -0.023 | 0.005 | -0.039 | -0.146 | -0.031 | -0.013 | 0.095 | -0.025 | -0.041 |
| RDH13 (UniProt Q8NBN7) | 0.011 | -0.082 | 0.045 | 0.078 | 0.044 | 0.019 | -0.01 | 0.033 | -0.154 | -0.06 | -0.058 | 0.051 | 0.013 | -0.059 | -0.318 (active) | -0.046 | -0.002 | 0.06 | 0.022 | 0.009 |
| RFC3 (UniProt P40938) | -0.003 | -0.031 | 0.05 | 0.058 | 0.048 | 0.101 | 0 | -0.011 | -0.008 | -0.052 | -0.081 | 0.038 | 0.05 | -0.096 | -0.008 | -0.032 | -0.007 | 0.047 | 0.042 | 0.001 |
| SLC18B1 (UniProt Q6NT16) | -0.016 | -0.194 | -0.07 | -0.111 | 0.069 | 0.005 | -0.044 | 0.084 | 0.031 | -0.114 | -0.005 | -0.134 | -0.044 | -0.035 | -0.592 (active) | 0.034 | -0.02 | -0.034 | 0.022 | 0.068 |
| RCOR3 isoform 3 (UniProt Q9P2K3) | -0.12 | -0.046 | 0.051 | 0.012 | 0.025 | 0.031 | -0.022 | 0.098 | 0.005 | -0.068 | -0.294 | 0.038 | 0.037 | 0.02 | -0.011 | – | 0.075 | -0.078 | – | -0.074 |
| RAB3IL1 (UniProt E9PK89) | -0.069 | -0.037 | 0 | 0.061 | -0.08 | -0.053 | – | -0.014 | -0.012 | -0.137 | -0.555 (active) | 0.035 | 0.017 | – | -0.342 | -0.111 | 0.278 | 0.25 | 0.109 | -0.138 |
| RBM27 (UniProt Q9P2N5) | 0.031 | -0.008 | 0.01 | -0.018 | -0.008 | 0.09 | 0.041 | 0.009 | -0.141 | -0.296 (active) | 0.001 | 0.027 | 0.055 | -0.013 | -0.068 | 0.025 | 0.013 | 0.014 | 0.014 | -0.11 |
| RUFY3 isoform 3 (UniProt Q7L099) | -0.085 | -0.068 | 0.016 | 0.038 | -0.032 | -0.011 | -0.093 | – | -0.135 | -0.149 | 0.079 | 0.011 | – | -0.015 | -0.048 | – | 0.021 | -0.071 | – | -0.046 |
| RRP36 (UniProt Q96EU6) | 0.001 | -0.168 | -0.045 | – | -0.117 | 0.002 | 0.136 | -0.218 | 0.217 | 0.376 | 0.201 | -0.114 | -0.25 | 0.316 | 0.288 | 0.24 | 0 | -0.028 | -0.203 | 0.002 |
| RBM48 isoform 2 (UniProt Q5RL73) | -0.708 (active) | -0.13 | -0.009 | -0.007 | – | -0.011 | – | -0.069 | – | -0.003 | 0.078 | – | 0.006 | – | 0.114 | 0.04 | -0.03 | 0.002 | 0.003 | 0.13 |
| RNF167 (UniProt Q9H6Y7) | 0.037 | 0.008 | -0.041 | 0.037 | 0.031 | -0.06 | -0.096 | 0.018 | – | 0.003 | 0.057 | -0.008 | -0.019 | 0.05 | -0.097 | -0.059 | 0.005 | -0.043 | 0.039 | 0.103 |
| RPS14 (UniProt P62263) | 0.03 | 0 | -0.041 | -0.004 | -0.066 | -0.038 | 0.046 | -0.04 | 0.043 | 0.362 | 0.122 | -0.066 | -0.056 | 0.095 | 0.158 | 0.102 | 0.023 | 0.023 | -0.031 | 0.015 |
